Measurements as given in PubChem BioAssay (Tox21).
“And” between values parts separate entries of the source, which are not always exact repeats. Identical values can stand only once. Records with an inconclusive call do not appear. A call without a number means that no potency is given here. Some compounds were tested as several samples or in several runs, with calls that do not always agree. The source made the active and inactive calls. The call rests on the fitted dose curve; in most records, active means well fitted curve in the direction sought with a large enough effect in the repeat runs; inconclusive means weak or mixed curves; inactive means no such curve, though single readings can be large; an effect the other way counts as inactive or inconclusive.

Legend:
[1] = Caspase-3/7 induction in HepG2 cells by small molecules, qHTS assay (AID 1346978); further: nearly all actives have a fitted effect of over 15% in size; further: potency means the concentration at half of the fitted maximal effect
In short: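 Wild-type HepG2 cells (2,000/well) were settled 5 h at 37 C, 5% CO2, then exposed to compounds in DMSO for 17 h. Caspase-3/7 activity was read by luminescence 30 min after adding Caspase-Glo 3/7 reagent at room temperature.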

[2] = Caspase-3/7 induction in CHO-K1 cells by small molecules, qHTS cell viability counter screen (AID 1346979); further: nearly all actives have a fitted effect of over 35% in size; further: potency means the concentration at half of the fitted maximal effect
In short: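 Cells (CHO-K1, wild type) are plated at 1,500 per well and incubated 5hr. Test compounds in DMSO are then pinned in, followed by 16hr at 37C and 5% CO2. Viability is read by CellTiter-Fluor fluorescence after 1hr.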

[3] = Caspase-3/7 induction in CHO-K1 cells by small molecules, qHTS assay (AID 1346980); further: nearly all actives have a fitted effect of over 15% in size
In short: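 Wild-type cells were seeded at 1,500 per well and settled 5 hr at 37 C, 5% CO2, then exposed to DMSO-dissolved compounds for 17 hr. Caspase-Glo 3/7 reagent was added, and luminescence was read after 30min at room temperature.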

[4] = Caspase-3/7 induction in HepG2 cells by small molecules, qHTS cell viability counter screen (AID 1346981); further: nearly all actives have a fitted effect of over 30% in size; further: potency means the concentration at half of the fitted maximal effect
In short: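 Counter screen for cytotoxicity: HepG2 exposed 16 hr to compounds, then CellTiter-Fluor viability signal (fluorescence, 1 hr reagent incubation).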

[5] = molecular target: Nuclear receptor subfamily 1 group I member 2 (Homo sapiens) (UniProt O75469); assay: Human pregnane X receptor (PXR) small molecule agonists, qHTS assay (AID 1346982); further: nearly all actives have a fitted effect of over 35% in size; further: potency means the concentration at half of the fitted maximal effect
Nuclear receptor subfamily 1 group I member 2 (Homo sapiens), sequence (O75469 whole entry, looked up): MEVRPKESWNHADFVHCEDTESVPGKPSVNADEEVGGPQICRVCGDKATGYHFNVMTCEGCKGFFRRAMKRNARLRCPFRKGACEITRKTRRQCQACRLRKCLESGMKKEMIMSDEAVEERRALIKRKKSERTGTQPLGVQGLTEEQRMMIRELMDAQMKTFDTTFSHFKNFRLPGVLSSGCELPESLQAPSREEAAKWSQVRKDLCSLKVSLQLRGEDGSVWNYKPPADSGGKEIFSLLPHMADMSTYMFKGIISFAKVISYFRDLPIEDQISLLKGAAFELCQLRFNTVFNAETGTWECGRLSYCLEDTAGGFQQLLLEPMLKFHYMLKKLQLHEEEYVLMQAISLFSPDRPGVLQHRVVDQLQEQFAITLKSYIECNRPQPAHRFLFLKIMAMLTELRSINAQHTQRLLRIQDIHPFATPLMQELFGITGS
In short: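 Luminescence (ONE-Glo, 30 min RT) after 24 hr compound exposure of PXR-Luc HepG2 cells; cells rested 5 hr post-plating in 5% charcoal-stripped FBS medium.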

[6] = molecular target: Nuclear receptor subfamily 1 group I member 2 (Rattus norvegicus) (UniProt Q9R1A7); assay: Rat pregnane X receptor (rPXR) activation by small molecules, qHTS assay (AID 1346983); conditions: rPXR luciferase reporter cells, One-Glo luminescence, 24 h; max activation: stronger effect = higher value; further: nearly all actives have a fitted effect of over 20% in size
Nuclear receptor subfamily 1 group I member 2 (Rattus norvegicus), sequence (Q9R1A7 whole entry, looked up): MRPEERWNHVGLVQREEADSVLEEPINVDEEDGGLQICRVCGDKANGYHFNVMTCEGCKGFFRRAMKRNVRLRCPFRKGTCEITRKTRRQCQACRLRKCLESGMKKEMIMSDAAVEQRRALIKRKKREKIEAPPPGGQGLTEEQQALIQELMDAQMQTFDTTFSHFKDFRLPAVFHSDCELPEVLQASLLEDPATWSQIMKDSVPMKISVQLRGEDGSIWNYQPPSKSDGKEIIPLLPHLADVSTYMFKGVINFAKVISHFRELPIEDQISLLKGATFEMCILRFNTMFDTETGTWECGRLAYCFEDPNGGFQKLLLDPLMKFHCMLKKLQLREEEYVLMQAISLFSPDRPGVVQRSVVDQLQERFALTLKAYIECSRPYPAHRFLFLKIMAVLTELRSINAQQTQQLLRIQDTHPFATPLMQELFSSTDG
In short: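 Cell-based rPXR luciferase reporter assay, 2,000 cells per well, rested 5hr at 37 C before compound addition in DMSO, then 24 hr at 37 C. One-Glo reagent was added and luminescence read after 30 min at room temperature.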

[7] = molecular target: Nuclear receptor subfamily 1 group I member 2 (Homo sapiens) (UniProt O75469); assay: CYP3A4 induction through human pregnane X receptor (PXR) by small molecules, qHTS assay (AID 1346984); further: nearly all actives have a fitted effect of over 40% in size; further: potency means the concentration at half of the fitted maximal effect
In short: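 DPX-2 reporter cells; 24h cpd, 37C; Luciferin-IPA 3uM final x3h; One-Glo 30 min RT; lumi read.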

[8] = molecular target: Nuclear receptor subfamily 1 group I member 2 (Homo sapiens) (UniProt O75469); assay: Human pregnane X receptor (PXR) activation by small molecules, qHTS assay (AID 1346985); further: nearly all actives have a fitted effect of over 40% in size
In short: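 DPX-2 cells (HepG2 co-transfected with a PXR response element and a CYP3A4-promoter luciferase construct) were seeded at 2,000 per well, rested 5 hr at 37C, then exposed to DMSO-dissolved compounds for 24 hr. Activation was read as luciferase luminescence.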

[9] = molecular target: Cytochrome P450 2D6 (Homo sapiens) (UniProt P10635); assay: Cytochrome P450 Family 2 Subfamily D Member 6 (CYP2D6) small molecule antagonists: luciferase reporter qHTS assay (AID 1671196); further: nearly all actives have a fitted effect of over 50% in size; further: potency means the concentration at half of the fitted maximal effect
Cytochrome P450 2D6 (Homo sapiens), sequence (P10635 whole entry, looked up): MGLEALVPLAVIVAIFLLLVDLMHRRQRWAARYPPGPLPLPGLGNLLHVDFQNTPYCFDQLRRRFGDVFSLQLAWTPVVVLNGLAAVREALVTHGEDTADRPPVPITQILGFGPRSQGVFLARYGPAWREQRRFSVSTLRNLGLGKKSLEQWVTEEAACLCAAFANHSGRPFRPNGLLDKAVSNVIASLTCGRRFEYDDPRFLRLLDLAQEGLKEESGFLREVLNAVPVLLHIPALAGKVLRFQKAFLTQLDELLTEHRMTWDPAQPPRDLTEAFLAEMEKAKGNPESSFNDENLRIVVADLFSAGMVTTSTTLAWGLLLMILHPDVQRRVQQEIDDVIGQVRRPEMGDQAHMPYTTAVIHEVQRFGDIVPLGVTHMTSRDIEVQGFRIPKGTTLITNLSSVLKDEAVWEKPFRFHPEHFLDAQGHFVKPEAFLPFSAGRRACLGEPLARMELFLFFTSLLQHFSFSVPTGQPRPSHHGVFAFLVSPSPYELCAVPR
In short: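 Inhibition of CYP2D6 was gauged by loss of luminescence, since light produced tracks the luciferin generated from a proluciferin substrate. A 10 min room-temperature preincubation preceded 1 h NADPH-supported turnover.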

[10] = molecular target: Cytochrome P450 2C19 (Homo sapiens) (UniProt P33261); assay: Cytochrome P450 Family 2 Subfamily C Member 19 (CYP2C19) small molecule antagonists: luciferase reporter qHTS assay (AID 1671197); further: nearly all actives have a fitted effect of over 65% in size; further: potency means the concentration at half of the fitted maximal effect
Cytochrome P450 2C19 (Homo sapiens), sequence (P33261 whole entry, looked up): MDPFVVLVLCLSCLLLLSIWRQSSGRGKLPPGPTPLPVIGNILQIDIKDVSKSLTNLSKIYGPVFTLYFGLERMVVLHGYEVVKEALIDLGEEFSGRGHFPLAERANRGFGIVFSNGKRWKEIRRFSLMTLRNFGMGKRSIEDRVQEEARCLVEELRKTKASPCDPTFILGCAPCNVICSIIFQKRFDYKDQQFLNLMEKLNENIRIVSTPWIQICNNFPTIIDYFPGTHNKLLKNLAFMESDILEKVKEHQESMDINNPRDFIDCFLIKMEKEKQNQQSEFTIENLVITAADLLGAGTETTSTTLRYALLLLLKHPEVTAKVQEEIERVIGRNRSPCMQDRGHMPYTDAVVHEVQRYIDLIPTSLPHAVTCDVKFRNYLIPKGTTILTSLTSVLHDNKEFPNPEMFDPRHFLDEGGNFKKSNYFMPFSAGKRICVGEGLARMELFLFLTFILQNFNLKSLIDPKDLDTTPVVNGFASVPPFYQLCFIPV
In short: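 Light output is proportional to CYP2C19 activity: proluciferin substrate is converted to luciferin, then detected by a luciferin detection reagent that also stops the 1 h, 37C NADPH-driven reaction. Ketoconazole serves as positive control.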

[11] = molecular target: Cytochrome P450 2C9 (Homo sapiens) (UniProt P11712); assay: Cytochrome P450 Family 2 Subfamily C Member 9 (CYP2C9) small molecule antagonists: luciferase reporter qHTS assay (AID 1671198); further: nearly all actives have a fitted effect of over 50% in size; further: potency means the concentration at half of the fitted maximal effect
Cytochrome P450 2C9 (Homo sapiens), sequence (P11712 whole entry, looked up): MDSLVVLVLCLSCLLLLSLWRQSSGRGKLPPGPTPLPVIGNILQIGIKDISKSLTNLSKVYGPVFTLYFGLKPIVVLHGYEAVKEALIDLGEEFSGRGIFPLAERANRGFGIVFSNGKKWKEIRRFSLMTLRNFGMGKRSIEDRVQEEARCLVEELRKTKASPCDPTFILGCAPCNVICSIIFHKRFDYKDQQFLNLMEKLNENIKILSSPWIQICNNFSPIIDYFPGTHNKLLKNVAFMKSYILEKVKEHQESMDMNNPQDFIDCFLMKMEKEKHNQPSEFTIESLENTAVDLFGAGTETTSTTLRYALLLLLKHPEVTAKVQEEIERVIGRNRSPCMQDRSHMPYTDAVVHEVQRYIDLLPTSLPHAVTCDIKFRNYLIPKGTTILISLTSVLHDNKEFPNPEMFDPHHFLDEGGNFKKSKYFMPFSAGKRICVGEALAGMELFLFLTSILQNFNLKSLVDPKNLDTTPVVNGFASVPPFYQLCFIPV
In short: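 CYP2C9 activity was measured with a P450-Glo proluciferin substrate. Enzyme–substrate mix was held with compound for 10 min at room temperature, then NADPH regeneration solution was added for 1 h at 37C. Luciferin product was read as luminescence.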

[12] = molecular target: Cytochrome P450 1A2 (Homo sapiens) (UniProt P05177); assay: Cytochrome P450 Family 1 Subfamily A Member 2 (CYP1A2) small molecule antagonists: luciferase reporter qHTS assay (AID 1671199); further: nearly all actives have a fitted effect of over 50% in size; further: potency means the concentration at half of the fitted maximal effect
Cytochrome P450 1A2 (Homo sapiens), sequence (P05177 whole entry, looked up): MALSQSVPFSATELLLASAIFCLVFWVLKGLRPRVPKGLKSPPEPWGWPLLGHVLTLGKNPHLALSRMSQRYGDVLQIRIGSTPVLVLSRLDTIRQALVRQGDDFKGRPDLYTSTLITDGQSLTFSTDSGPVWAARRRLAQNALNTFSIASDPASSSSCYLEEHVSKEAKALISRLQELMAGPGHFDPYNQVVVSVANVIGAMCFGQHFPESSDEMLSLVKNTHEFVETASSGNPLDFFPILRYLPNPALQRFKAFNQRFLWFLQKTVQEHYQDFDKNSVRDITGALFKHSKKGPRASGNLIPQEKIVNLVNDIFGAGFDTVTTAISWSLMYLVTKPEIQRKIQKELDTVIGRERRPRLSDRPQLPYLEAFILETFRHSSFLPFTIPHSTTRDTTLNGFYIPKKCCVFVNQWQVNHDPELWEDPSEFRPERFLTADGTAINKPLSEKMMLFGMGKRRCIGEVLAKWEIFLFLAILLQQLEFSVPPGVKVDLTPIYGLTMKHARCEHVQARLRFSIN
In short: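 Signal from luciferin formed by CYP1A2 from a proluciferin substrate is read as luminescence, expressed in relative luminescence units. Compounds sit with enzyme 10 min, NADPH-driven reaction runs 1 h, all at room temperature.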

[13] = molecular target: Voltage-gated inwardly rectifying potassium channel KCNH2 (Homo sapiens) (UniProt Q12809); assay: Human Ether-a-go-go-Related Gene (hERG) channel small molecule antagonists: fluorescence cell-based qHTS assay (AID 1671200);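 further: hERG-expressing U2OS cells given a thallium stimulus after FluxOR II dye loading; series mostly up to about 77 µM; nearly all actives have a fitted effect of over 50% in size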
Voltage-gated inwardly rectifying potassium channel KCNH2 (Homo sapiens), sequence (Q12809 whole entry, looked up): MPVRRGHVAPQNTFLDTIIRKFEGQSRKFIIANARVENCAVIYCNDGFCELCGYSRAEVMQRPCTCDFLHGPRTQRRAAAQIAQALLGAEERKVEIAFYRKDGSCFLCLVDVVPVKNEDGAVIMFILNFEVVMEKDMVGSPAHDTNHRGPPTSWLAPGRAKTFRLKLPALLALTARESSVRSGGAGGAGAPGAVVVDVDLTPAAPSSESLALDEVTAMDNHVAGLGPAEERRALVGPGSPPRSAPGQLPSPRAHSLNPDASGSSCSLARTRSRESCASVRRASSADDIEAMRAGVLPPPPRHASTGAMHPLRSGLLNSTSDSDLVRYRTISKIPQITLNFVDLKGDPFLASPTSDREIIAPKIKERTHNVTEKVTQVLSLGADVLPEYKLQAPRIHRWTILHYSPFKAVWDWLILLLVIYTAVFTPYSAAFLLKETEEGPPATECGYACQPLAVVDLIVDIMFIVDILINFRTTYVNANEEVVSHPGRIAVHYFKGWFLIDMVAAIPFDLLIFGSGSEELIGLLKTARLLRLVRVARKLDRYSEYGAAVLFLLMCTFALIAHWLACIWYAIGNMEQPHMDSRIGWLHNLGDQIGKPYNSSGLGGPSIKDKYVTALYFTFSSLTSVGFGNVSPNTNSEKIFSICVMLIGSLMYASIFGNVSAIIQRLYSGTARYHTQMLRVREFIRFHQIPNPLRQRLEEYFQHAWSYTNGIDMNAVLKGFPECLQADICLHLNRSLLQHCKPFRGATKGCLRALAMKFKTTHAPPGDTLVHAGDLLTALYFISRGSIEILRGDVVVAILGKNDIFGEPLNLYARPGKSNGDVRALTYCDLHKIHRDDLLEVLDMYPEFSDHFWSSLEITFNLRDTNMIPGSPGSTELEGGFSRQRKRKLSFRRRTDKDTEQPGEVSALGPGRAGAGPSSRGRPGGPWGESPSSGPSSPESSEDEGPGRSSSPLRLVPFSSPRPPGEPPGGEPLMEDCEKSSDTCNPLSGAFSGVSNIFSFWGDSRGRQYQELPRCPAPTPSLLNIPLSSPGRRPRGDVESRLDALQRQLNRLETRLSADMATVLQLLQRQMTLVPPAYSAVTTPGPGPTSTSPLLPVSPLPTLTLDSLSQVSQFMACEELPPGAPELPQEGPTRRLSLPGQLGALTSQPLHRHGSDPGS
In short: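 Channel function was assessed by thallium flux. Cells seeded the previous day and kept at 37 C took up FluxOR II dye over 1 h in the dark at room temperature, then sat another 10 min before stimulation.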

[14] = molecular target: Cytochrome P450 3A4 (Homo sapiens) (UniProt P08684); assay: Cytochrome P450 Family 3 Subfamily A Member 4 (CYP3A4) small molecule antagonists: luciferase reporter qHTS assay (AID 1671201)
Cytochrome P450 3A4 (Homo sapiens), sequence (P08684 whole entry, looked up): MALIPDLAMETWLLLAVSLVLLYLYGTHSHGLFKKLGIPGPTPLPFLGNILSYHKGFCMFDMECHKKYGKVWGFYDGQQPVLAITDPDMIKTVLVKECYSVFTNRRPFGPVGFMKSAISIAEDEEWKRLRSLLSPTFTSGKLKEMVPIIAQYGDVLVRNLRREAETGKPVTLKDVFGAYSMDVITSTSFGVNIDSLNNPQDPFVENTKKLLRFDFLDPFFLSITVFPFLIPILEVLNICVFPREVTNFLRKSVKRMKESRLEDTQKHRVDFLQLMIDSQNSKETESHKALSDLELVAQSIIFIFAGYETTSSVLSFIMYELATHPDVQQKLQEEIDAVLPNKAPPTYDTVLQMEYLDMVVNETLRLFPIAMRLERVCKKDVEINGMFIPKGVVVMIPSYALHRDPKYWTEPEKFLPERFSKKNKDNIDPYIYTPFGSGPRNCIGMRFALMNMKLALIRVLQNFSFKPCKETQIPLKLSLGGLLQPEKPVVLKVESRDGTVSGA
In short: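 Compounds in DMSO were pin-transferred onto CYP3A4 enzyme-substrate mix and held 10 min at room temperature. NADPH regenerating solution started the reaction for 1 h; luciferin detection reagent stopped it, and luminescence was read after 20 min.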

| Compound | Potency [1] | Potency [2] | Potency [3] | Potency [4] | Potency [5] | max activation [6] | Potency [7] | outcome [8] | Potency [9] | Potency [10] | Potency [11] | Potency [12] | Potency [13] | Potency [14] |
| --- | --- | --- | --- | --- | --- | --- | --- | --- | --- | --- | --- | --- | --- | --- |
| CN(N=O)C(=O)N[C@@H]1[C@@H](O)[C@H](O)[C@@H](CO)O[C@@H]1O | inactive | inactive | inactive | inactive | inactive | -0.687% (inactive) | inactive | inactive | inactive | inactive | inactive | inactive | inactive | inactive |
| C=CCc1ccc(O)c(OC)c1 | inactive | inactive | inactive | inactive | inactive | -1.79% (inactive) | inactive | inactive | 9.97 µM (active) and inactive | 39.7 µM (active) and 56.4 µM (active) and inactive | – | 31.5 µM (active) and 39.9 µM (active) | inactive | inactive |
| CCOC(N)=O | inactive | inactive | inactive | inactive | inactive | -2.09% (inactive) | inactive | inactive | inactive | 60 µM (active) and inactive | inactive | inactive | inactive | inactive |
| CCCCCCc1ccc(O)cc1O | inactive | 61.3 µM (active) and 61.1 µM (active) and 1.19 µM (active) | inactive | inactive | 68.8 µM (active) and inactive | -2.3% (inactive) | inactive | inactive | 31.8 µM (active) and 31.7 µM (active) and 15.5 µM (active) | 5.04 µM (active) and 5.64 µM (active) and 3.89 µM (active) | 7.12 µM (active) and 6.33 µM (active) and 5.49 µM (active) | 71.2 µM (active) and 71 µM (active) and inactive | inactive | – |
| NC(CO)(CO)CO | inactive | inactive | inactive | inactive | inactive | -3.86% (inactive) | inactive | inactive | inactive | inactive | inactive | inactive | inactive | inactive |
| Nc1ccc(S(N)(=O)=O)cc1 | inactive | 48.8 µM (active) and inactive | inactive | inactive | – | – | – | – | – | – | – | – | – | – |
| CCCc1cc(=O)[nH]c(=S)[nH]1 | inactive | inactive | inactive | inactive | inactive | -3.01% (inactive) | inactive | inactive | inactive | inactive | inactive | inactive | inactive | inactive |
| Cc1c(C(=O)O)c(O)cc2c1C(=O)c1c(O)c([C@@H]3O[C@H](CO)[C@@H](O)[C@H](O)[C@H]3O)c(O)c(O)c1C2=O | inactive | 33.5 µM (active) and 27.3 µM (active) and 23.7 µM (active) | inactive | 18.9 µM (active) and 15.4 µM (active) and 26.6 µM (active) | inactive | -3.66% (inactive) | inactive | inactive | 31 µM (active) and 39.9 µM (active) | 39 µM (active) | 34.7 µM (active) and 39.9 µM (active) | 34.7 µM (active) and 39.9 µM (active) and inactive | inactive | inactive |
| CN1CCc2cccc3c2[C@H]1Cc1ccc(O)c(O)c1-3 | inactive | 55 µM (active) and 22.8 µM (active) and 23.7 µM (active) | inactive | 61.8 µM (active) and 25.6 µM (active) | inactive | 9.82% (inactive) | 6.31 µM (active) | inactive | 45.3 µM (active) and 11.8 µM (active) and 38.9 µM (active) | inactive | – | – | – | – |
| CC12CCC(CC1)C(C)(C)O2 | inactive | inactive | inactive | inactive | inactive | -0.857% (inactive) | inactive | inactive | inactive | inactive | inactive | 31.3 µM (active) and inactive | inactive | inactive |
| C[C@](N)(Cc1ccc(O)c(O)c1)C(=O)O | inactive | inactive | inactive | inactive | inactive | -6.56% (inactive) | inactive | inactive | inactive | inactive | inactive | inactive | inactive | inactive |
| Nc1c(N=Nc2ccc(-c3ccc(N=Nc4cc(S(=O)(=O)O)c5ccccc5c4N)cc3)cc2)cc(S(=O)(=O)O)c2ccccc12 | inactive | 12.2 µM (active) | inactive | 17.2 µM (active) | inactive | -6.72% (inactive) | 22.4 µM (active) | inactive | 35.6 µM (active) | 71 µM (active) | 31.7 µM (active) | 63.3 µM (active) | – | – |
| CN(C)C(=S)SC(=S)N(C)C | 4.98 µM (active) and 770 nM (active) and 3.76 µM (active) | 1.4 µM (active) and 433 nM (active) and 2.11 µM (active) | inactive | 30.6 µM (active) | 1.98 µM (active) and inactive | -4.94% (inactive) | inactive | inactive | – | 16.3 µM (active) and 20 µM (active) and 7.76 µM (active) | 36.5 µM (active) and 25.2 µM (active) and 34.7 µM (active) | 32.5 µM (active) and 39.9 µM (active) and 25.7 µM (active) | inactive | inactive |
